ADAM17 inh = inhibitors of human ADAM17; P78536; recombinant ADAM17, EDANS/DABCYL FRET peptide cleavage; inhibition, % at 6.95 µM; 370,000 compounds, 0.83% hits;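 active = inhibition above the mean of compounds lying between control limits plus 3 SD, set per campaign, cut at about 8.5% in these data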;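 also: 0% = DMSO-only wells as the low control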
Target sequence (P78536 215-824 limits assumed): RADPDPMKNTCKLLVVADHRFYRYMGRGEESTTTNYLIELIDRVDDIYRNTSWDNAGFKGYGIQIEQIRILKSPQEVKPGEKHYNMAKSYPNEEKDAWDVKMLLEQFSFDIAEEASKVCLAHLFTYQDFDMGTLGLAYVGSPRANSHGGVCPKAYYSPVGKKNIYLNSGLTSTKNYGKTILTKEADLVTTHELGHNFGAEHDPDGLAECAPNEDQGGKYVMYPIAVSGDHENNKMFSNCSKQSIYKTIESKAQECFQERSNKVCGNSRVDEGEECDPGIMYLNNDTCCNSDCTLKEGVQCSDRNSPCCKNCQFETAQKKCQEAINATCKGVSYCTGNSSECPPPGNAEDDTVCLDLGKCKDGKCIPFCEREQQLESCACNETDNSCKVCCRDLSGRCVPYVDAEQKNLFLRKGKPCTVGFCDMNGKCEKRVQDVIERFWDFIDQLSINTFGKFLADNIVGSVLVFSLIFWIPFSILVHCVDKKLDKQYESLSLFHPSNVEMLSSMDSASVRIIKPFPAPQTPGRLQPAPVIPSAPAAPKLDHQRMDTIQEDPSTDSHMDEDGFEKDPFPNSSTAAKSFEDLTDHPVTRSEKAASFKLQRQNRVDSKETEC
ADAM10 inh = inhibitors of human ADAM10. 370,000 compounds, 0.62% hits. inhibition, % at 7 µM. O14672. recombinant ADAM10, EDANS/DABCYL FRET peptide cleavage, 3 h. AID 720582;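 active = inhibition above a per-campaign cutoff equal to the mean of compounds falling between control-based bounds plus 3 SD, cut at about 20% in these data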;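 also: 0% = DMSO wells while the 100% control is not disclosed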
APOBEC3A inh = inhibitors of human APOBEC3A DNA deaminase; P31941; recombinant A3A, FAM/TAMRA ssDNA deamination fluorescence; inhibition, % at 20 µM; 330,000 compounds, 0.41% hits; AID 493011;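 active = at least 40% inhibition at 20 µM here, with at most 30% in a related deaminase screen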;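 also: plate controls were A3A with DMSO for no effect and wells lacking A3A enzyme for full effect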
A3G deaminase = blocks human APOBEC3G single-stranded DNA deamination. inhibition, % at 20 µM. AID 493012. Q9HC16. recombinant A3G, ssDNA deamination FAM/TAMRA fluorescence. 330,000 compounds, 0.28% hits;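 active = inhibition of at least 40% at 20 µM, with no more than 30% in the related APOBEC3A deaminase screen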;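 also: plate controls were DMSO wells with A3G for no effect and wells lacking A3G enzyme for full effect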
NRP1-CendR mod = alters CendR peptide binding to human NRP-1. O14786. FAM-RPARPAR peptide binding to NRP-1, fluorescence polarization. inhibition, % at 25 µM. 360,000 compounds, 0.85% hits;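 active = inhibition or corrected inhibition above about 18%, plus a signal ratio from 0.5 to 1.5, limit read from the data, passing the limit was not always enough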
ADAM10 counter = counter-screen for ADAM17 exosite inhibitors: inhibitors of human ADAM10. shares compounds with ADAM17 inh. recombinant ADAM10, EDANS/DABCYL FRET peptide cleavage, 3 h. inhibition, % at 6.95 µM. 2,900 compounds, 47% hits;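 active = mean inhibition over the triplicate runs exceeds the activity threshold set in the earlier primary screen, cut at about 20% in these data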;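 also: 0% = DMSO wells and 100% = marimastat wells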
ADAM17 confirm = human ADAM17 inhibition, confirmation | recombinant ADAM17, EDANS/DABCYL QFRET peptide cleavage | 2,900 compounds, 65% hits | shares compounds with ADAM17 inh | inhibition, % at 6.95 µM;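 active = mean inhibition across replicates above the hit cutoff set in the primary screen, cut at about 8.5% in these data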;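 also: 0% = DMSO wells and 100% = marimastat wells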
An asterisk follows results filed as active; nt = no result given; ! = repeats disagree. The list is not random: actives were taken first. Their share in the collection is about 2.4%.

SMILES	ADAM17 inh	ADAM10 inh	APOBEC3A inh	A3G deaminase	NRP1-CendR mod	ADAM10 counter	ADAM17 confirm
C[C@H](CO)N1C[C@H](C)[C@@H](CN(C)S(=O)(=O)c2cccs2)Oc2ccc(NC(=O)Nc3ccc(C(F)(F)F)cc3)cc2C1=O	8.7*	29*	-3	-3	-14	40*	23*
CCN(CCNC(=O)Nc1ccc(Cl)cc1)c1ccccc1	9.8*	16	-6	4	5	37*	19*
Cc1cc(N/N=C/c2c(O)ccc3ccccc23)nc(-c2ccccc2O)n1	9.2*	8	-1	-5	10	-69	-9
CCn1c(COc2ccc(C)cc2)nnc1SCC(=O)Nc1ccccc1-c1ccccc1	7	14	nt	nt	nt	nt	nt
CCCCN(Cc1ccccc1)S(=O)(=O)c1cc2c(cc1Br)CC(C)N2C(C)=O (centres undefined)	11*	17	nt	nt	-3	16	12*
Nc1nonc1-c1nc2ccccc2n1CC(=O)N1CCCCC1	9.9*	12	0	1	-3	-12	-1
NC(=O)c1ccc(NC(=O)c2ccc(COc3ccccc3Br)cc2)cc1	1	-5	-2	9	-6	nt	nt
O=C(CSc1nc2ccccc2o1)NN=C/C=C/c1ccccc1	9.5*	19	nt	nt	nt	14	16*
C=CCn1c(Cc2ccccc2)n[nH]c1=S	2	4	-1	28	1	nt	nt
c1cc(-c2nnc3n2N=C(c2ccc4c(c2)OCO4)CS3)ccn1	-2	-13	nt	nt	nt	nt	nt
CC(C)(C)c1ccc(S(=O)(=O)NCC2CCN(C(=O)C(=O)c3cccs3)CC2)cc1	-1	1	nt	nt	nt	nt	nt
Cc1ccc(SCC(=O)OCC(=O)NCc2cccs2)cc1	0	0	20	-1	4	nt	nt
CC(C)c1c(C(=O)N/N=C/c2ccc(C(F)(F)F)cc2)nnn1-c1nonc1N	9.8*	18	-4	-2	14	22*	14*
COc1ccc(C)cc1NC(=O)CSc1nnc(COc2ccc(Cl)cc2)n1Cc1ccco1	11*	20	-3	-3	6	32*	18*
Cc1cc(O)cc(=O)n1-c1cccc(C(F)(F)F)c1	-3	-7	nt	nt	nt	nt	nt
CCOC(=O)C1(Cc2ccccc2C)CCCN(C(=O)c2sccc2C)C1 (centres undefined)	1	-9	-3	-9	10	nt	nt
COc1cccc(CNC(=O)CSCc2cnn(-c3ccccc3)c2-n2cccc2)c1	14*	18	-4	-6	-2	0	4
O=C(Nc1ccn(Cc2ccccc2F)n1)c1ccc(COc2ccccc2Cl)cc1	13*	19	-1	-2	-2	31*	18*
CC/C(C)=N/Nc1nc2c(c(=O)[nH]c(=O)n2C)n1Cc1ccccc1	9.1*	14	-1	-4	-4	5	3
COc1ccc(CN(C(=O)c2nsc(Cl)c2Cl)C(C(=O)NC2CCCC2)c2ccc(C)cc2)cc1 (centres undefined)	10*	13	14	-8	-4	14	14*
COc1ccc(C(=O)C2(C(=O)NCc3ccccc3)CC(c3ccccn3)=NO2)cc1 (centres undefined)	1	2	nt	nt	nt	nt	nt
CC(c1c[nH]c2ccccc12)c1cn(C)c2ccccc12 (centres undefined)	0	0	nt	nt	nt	nt	nt
CC(C)(C)OC(=O)N1CCC2CCN(CCc3ccccc3)CC21 (centres undefined)	-4	-10	nt	nt	nt	nt	nt
O=S1(=O)CC2c3ccc(F)cc3CN2CN1Cc1ccccc1 (centres undefined)	0	-3	nt	nt	nt	nt	nt
CCCCCCCCN1C(=O)[C@@H](CC(=O)N2CCCCC2)C[C@@]2(C(=O)OC)C1=C[C@H](C1CCCC1)O[C@@H]2C	-2	-2	nt	nt	nt	nt	nt
SMILES	ADAM17 inh	ADAM10 inh	APOBEC3A inh	A3G deaminase	NRP1-CendR mod	ADAM10 counter	ADAM17 confirm
CCOC(=O)/C=C1\CN(Cc2ccc(OC)cc2)S(=O)(=O)c2ccccc21	9.7*	17	2	-5	9	15	15*
COc1ccc(C2C(C(C)=O)=C(C)N=c3s/c(=C\c4ccco4)c(=O)n32)c(OC)c1 (centres undefined)	1	2	8	-4	-10	nt	nt
Cc1cccc(N2CCN(S(=O)(=O)c3ccc4c(c3)C(C)(C)C(=O)N4C)CC2)c1C	8.8*	20	20	-3	-1	3	8
COc1ccccc1C(=O)N1CCC(Oc2cccnc2)CC1	1	13	nt	nt	nt	nt	nt
CCOC(=O)c1ccc(N2C(=O)c3n[nH]c(C)c3C2c2ccc(OC)cc2)cc1 (centres undefined)	-1	7	-1	-2	7	nt	nt
O=C(NNC(=O)C1CCC1)c1ccccc1F	9.9*	1	-2	-8	6	-1	2
CCN(CC)C(=O)c1ncn2c1C(=O)NC[C@@H]2C	-4	-8	nt	nt	nt	nt	nt
CCCc1ccc(C(O)c2ncc(-c3ccccc3F)[nH]2)cc1 (centres undefined)	9.2*	16	nt	nt	7	9	5
O=S1(=O)c2ccc(N3CCCC3)cc2Oc2ccccc2CN1Cc1cn(Cc2ccc(C(F)(F)F)cc2)nn1	-6	-8	nt	nt	nt	nt	nt
N#Cc1ccccc1CSc1ccccn1	9.1*	12	-3	7	-4	-8	0
CCOC(=O)c1cc(-c2ccccc2)nn1CCC#N	-3	-3	-8	-5	4	nt	nt
COc1ccc(-c2nc(NC(=O)C3CC(=O)N(Cc4ccco4)C3)sc2C)cc1 (centres undefined)	9.1*	-4	-4	-6	12	10	7
Cc1onc(-c2c(F)cccc2Cl)c1C(=O)Nc1nnc(C(F)(F)F)s1	3	4	-5	-6	3	nt	nt
CCOc1ccc(NS(=O)(=O)c2ccc3c(c2)CCN3C(=O)CCC(=O)O)cc1	9.8*	14	-4	-6	-1	-3	0
CC(C)(C)OC(=O)N(Cc1ccccc1)Cc1ccccc1OCc1cccc(NC(=O)C2CC2)c1	9.5*	9	nt	nt	-4	20*	18*
COC(=O)C1CCCN(C(=O)C2CCN(S(=O)(=O)c3cccs3)CC2)C1 (centres undefined)	0	1	nt	nt	nt	nt	nt
CC(C)CCCCCCNC(=S)Nc1ccc(S(=O)(=O)N2CCOCC2)cc1	9.0*	16	-3	-3	-5	47*	23*
CCCCc1c(-c2ccccc2OC)ncn1Cc1ccccc1C	3	10	nt	nt	nt	nt	nt
Cc1ccc(NC(=O)C2CCCC2)cc1Cl	-2	2	-1	-4	1	nt	nt
O=C(Nc1ccc(F)cc1)Nc1nc2ncccn2c1-c1ccc(F)cc1	-48	-159	nt	nt	nt	nt	nt
Cc1nc(SCC(=O)NCCc2ccccc2)n[nH]1	1	7	-1	0	7	nt	nt

Screens from PubChem BioAssay.
